Assay outcomes: PubChem BioAssay, several laboratories
SKKanGAS inh = SKKanGAS growth inhibition | S. pyogenes SKKanGAS, kanamycin growth, BacTiter-Glo, 6 h | inhibition, % at 7.5 µM | hit rate 1.3% among 300,000 | AID 1662;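 active means mean replicate score, as percent of positive control median, at least 50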;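 further: strain carries kanamycin resistance gene driven by streptokinase promoter and grows in 40 µg/ml kanamycin; loss of luminescence reflects streptokinase promoter inhibition or plain growth inhibition; 0% = median of DMSO wells and 100% = positive control at its reference dose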
TIM10 inh = TIM10 yeast growth inhibition | S. cerevisiae TIM10 strain growth, BacTiter-Glo luminescence, 24 h | inhibition, % at 10 µM | hit rate 1.4% among 330,000 | AID 463195;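 active means inhibition of 40% or more at the single tested concentration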;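 further: wild-type TIM10 isogenic control strain grown at permissive 25 °C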
NALP3 yeast inh = blocks the NALP3 inflammasome reconstituted in yeast | Yeast reconstituted NLRP3/ASC/caspase-1, beta-gal luminescence, 24 h | inhibition, % at 10 µM | hit rate 0.39% among 330,000;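 active means inhibition of 50% or more; inactive means inhibition below 50%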;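 further: plate controls were induced DMSO wells for no effect and uninduced yeast grown without galactose for full effect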
tim10-1 inh = tim10-1 yeast growth inhibition; S. cerevisiae tim10-1 ts strain growth, BacTiter-Glo, 24 h; inhibition, % at 20 µM; hit rate 2.2% among 330,000; AID 463190;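 active means inhibition of at least 40%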;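 further: mutant grown at 25 °C; 0% = DMSO wells with yeast and 100% = wells holding no yeast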
tim23-1 inh = inhibits growth of tim23-1 mutant yeast. hit rate 1.3% among 330,000. inhibition, % at 20 µM. S. cerevisiae tim23-1 growth, BacTiter-Glo luminescence, 24 h;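 active means growth inhibition of the mutant yeast at or above 50%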;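 further: temperature-sensitive mutant grown at 25 °C; plate controls were DMSO-treated mutant yeast for no effect and medium wells lacking yeast for full effect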
PfHsp90 set2 = reduces growth (ATP signal) of yeast expressing P. falciparum Hsp90; S. cerevisiae expressing PfHsp90, BacTiter-Glo ATP, 48 h; yeast lacking PDR1 and PDR3 efflux regulators; inhibition, % at 9.4 µM; hit rate 0.32% among 310,000;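 active means every replicate shows inhibition above about 80%, whatever the replicate mean, limit read from the data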;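 further: 0% = DMSO neutral controls and 100% = 20 µM radicicol positive controls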
tim10-1 conf = confirmation of tim10-1 mutant yeast growth inhibitors. shares compounds with tim10-1 inh. S. cerevisiae tim10-1 ts strain growth, BacTiter-Glo, 24 h. inhibition, % at 20 µM. hit rate 56% among 7,400;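 active means inhibition of yeast growth at or above a set limit in either of two repeat tests at 20 µM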;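 further: tim10-1 mutant grown at permissive 25 °C to find synthetic lethal compounds; 0% = DMSO yeast wells and 100% = medium wells without yeast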
TIM10 conf = confirmation of TIM10 yeast growth inhibitors. AID 463215. S. cerevisiae tim10 strain growth, BacTiter-Glo luminescence, 24 h. inhibition, % at 10 µM. shares compounds with TIM10 inh. hit rate 63% among 4,600;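 active means inhibition of yeast growth at or above a set limit in either of two replicates at 10 µM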;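 further: this counterscreen used the strain with wild-type TIM10; 0% = yeast with DMSO and 100% = medium wells lacking yeast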
tim23-1 conf = tim23-1 yeast growth inhibition, confirmed; shares compounds with tim23-1 inh; S. cerevisiae tim23-1 growth, BacTiter-Glo luminescence, 24 h; inhibition, % at 20 µM; hit rate 83% among 4,400;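 active means inhibition above about 39% in either of two replicate wells at 20 µM, limit read from the data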;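 further: temperature-sensitive tim23-1 mutant grown at 25 °C; 0% = DMSO wells with yeast and 100% = medium wells without yeast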
* marks the source's active call; other numbers are inactive results; u = inconclusive; x = no result shown. An excerpt weighted towards active compounds, which were near 4.5% of everything screened.

SMILES	SKKanGAS inh	TIM10 inh	NALP3 yeast inh	tim10-1 inh	tim23-1 inh	PfHsp90 set2	tim10-1 conf	TIM10 conf	tim23-1 conf
S=C(NNc1ccc2ccccc2c1)NC1CCCCC1	15.5	50.7*	7.4	48.5*	51.8*	-39.3	53.0*	56.4*	51.6*
CC1CCCCC1NC(=O)/C(C#N)=C/c1ccc(F)c(F)c1 (configuration not stated)	11.2	59.1*	22.9	48.0*	54.5*	10.1	59.2*	70.1*	46.3*
COc1ccc(C(=O)Nc2ccccc2C(=O)N/N=C/c2ccncc2)cc1OC	22.2	32.7	3.2	42.6*	61.5*	34.1	54.6*	x	53.0*
N#C/C(=C\c1ccccc1C(F)(F)F)C(=O)Nc1ccccc1	-11.1	73.0*	7.6	57.1*	51.7*	1.3	58.0*	61.3*	62.8*
Brc1ccc2c(c1)OCCOCCOc1cc(Br)ccc1OCCOCCOCCO2	0.8	35.1	35.9	56.5*	61.9*	10.4	62.4*	x	72.0*
N#Cc1c2ccc([N+](=O)[O-])cc2[n+]([O-])n1-c1ccccc1	x	65.6*	-6.7	61.0*	74.6*	91.3*	17.6	66.5*	28.4
Cc1cc(C(=O)Nc2cccc3c2O[C@H](CN(C)CC2CC2)[C@@H](C)CN([C@H](C)CO)C3=O)n(C)n1	x	-1.5	24.0	3.5	7.4	-27.3	x	x	x
COc1ccc(-c2cc(-c3cc(F)ccc3O)[nH]n2)cc1OC	-16.4	38.4	19.7	40.0	25.3	x	13.6	x	x
N/C(=N\OC(=O)c1cccc2ccccc12)c1ccc(Br)cc1	-3.6	69.1*	21.3	66.5*	63.4*	16.3	61.0*	69.1*	68.3*
Nc1ccc(C#Cc2ccc3c(=O)c4ccccc4oc3c2)cc1	13.3	9.3	22.0	21.3	10.0	11.4	x	x	x
Cc1ccc(NC(=O)CCC(=O)N/N=C/c2cc([N+](=O)[O-])ccc2O)cc1	3.5	11.9	14.0	-3.4	-7.8	-3.2	x	x	x
COCCN(C(=O)CCl)C(C(=O)NC1CCCCC1)c1ccccc1C (configuration not stated)	1.4	46.9*	10.9	55.1*	50.4*	-1.4	44.1*	5.0	53.2*
Cn1c(SCC(=O)Nc2ccc(Cl)cc2F)nnc1-c1ccco1	-21.6	-10.5	22.3	16.6	15.0	-7.4	x	x	x
COc1ccc(-c2ccc(NC(=O)c3ccco3)cc2)nn1	34.4	46.4*	36.7	47.2*	57.3*	64.1	22.5	29.7	50.9*
O=C(ONC1=NCCCCC1)c1ccc([N+](=O)[O-])cc1	-7.1	83.2*	-2.0	51.6*	86.2*	3.5	34.2*	84.2*	65.5*
N#C/C(=C\c1cccc2ccccc12)c1nn(-c2ccccc2)c(N)c1C#N	17.7	20.0	-6.0	11.1	16.3	x	x	x	x
O=[N+]([O-])c1cc(/C=N\Nc2nc(-c3ccccc3)cs2)ccc1O	u	23.8	0.7	14.8	3.1	-21.7	x	x	x
COC1=C(Nc2ccc(O)cc2)C(=O)c2ccccc2C1=O	12.3	35.9	18.5	38.8	41.9	8.9	x	x	x
CCN(CC)S(=O)(=O)c1ccc(N/N=C/c2ccc(OC)c(OC)c2OC)nc1	2.9	-3.8	12.2	12.9	-1.1	-37.3	x	x	x
O=C(Nc1cc(Cl)cc(Cl)c1)C1CCCC1	4.2	36.7	20.6	30.4	48.7	1.1	x	x	x
FC(F)(F)c1nnc(-c2ccccc2)nc1Sc1ccc(Cl)cc1	26.9	31.1	15.9	50.6*	62.3*	-6.6	48.9*	x	46.8*
COc1cc2cccc(OC)c(=O)c2c(O)c1OC	-0.3	13.6	34.2	19.3	28.7	15.3	x	x	x
CCOc1ccc(OCC)c(S(=O)(=O)n2ccnc2C)c1	-11.3	-48.8	15.7	-21.6	-81.8	0.4	x	x	x
O=C(CCCn1nnnc1CN1CCOCC1)N1CCC(c2ccccc2Cl)C1 (configuration not stated)	-6.8	3.0	3.3	-12.7	11.9	6.6	x	x	x
COc1ccc(NC(=O)Nc2ccc3c(c2)C(=O)N([C@H](C)CO)C[C@H](C)[C@@H](CN(C)C(=O)Nc2ccccc2)O3)cc1	x	7.7	-2.4	12.3	1.5	-8.3	x	x	x
SMILES	SKKanGAS inh	TIM10 inh	NALP3 yeast inh	tim10-1 inh	tim23-1 inh	PfHsp90 set2	tim10-1 conf	TIM10 conf	tim23-1 conf
O=C(c1cc(COc2ccc(F)cc2Cl)on1)N1CCCCCCC1	0.4	14.2	21.6	41.0*	50.7*	4.9	15.7	x	42.0*
O=C(CS(=O)c1ccc(C(F)(F)F)cc1[N+](=O)[O-])Oc1ccccc1 (configuration not stated)	16.4	70.4*	-19.0	49.7*	71.7*	-9.4	57.2*	45.8*	74.6*
O=S(=O)(c1ccc2nc(Nc3ccccc3)ccc2c1)N1CCCCC1	-3.7	23.4	-12.6	50.5*	50.1*	-5.1	30.1	x	42.4*
COc1cccc2cc(-c3ccnc(N)n3)oc12	-3.5	16.6	25.4	3.3	-1.2	11.3	x	x	x
Cc1[nH]n(-c2ccccc2)c(=O)c1C(C[N+](=O)[O-])c1ccc(Br)cc1 (configuration not stated)	9.1	49.5*	36.5	60.1*	89.1*	121.7*	57.2*	68.8*	84.3*
CCOc1ccccc1NC(=O)c1nc(S(=O)(=O)Cc2ccccc2)ncc1Cl	58.6*	31.6	44.8	59.4*	78.2*	-58.0	40.8*	x	74.5*
O=C(NCCc1c[nH]c2ccccc12)c1ccco1	-1.6	-3.7	10.3	-16.0	-12.6	-12.9	x	x	x
COc1nc(NC(=O)c2ccc(F)cc2)nc(OC)c1-c1ccccc1	-1.9	2.2	23.8	31.9	15.1	-1.7	x	x	x
O=C1/C(=C\c2ccccn2)SC(=S)N1Nc1ncc(C(F)(F)F)cc1Cl	0.0	59.2*	11.7	63.8*	64.5*	-5.3	56.7*	46.8*	33.2
CCOn1c(=O)c(-c2cccc(Br)c2)[n+]([O-])c2ccccc21	1.1	5.3	18.5	7.8	32.1	8.7	x	x	x
CCOC(=O)N1CCN(C(=S)NC(=O)c2c(-c3c(Cl)cccc3Cl)noc2C)CC1	-2.2	40.0	7.6	39.3	22.5	0.3	x	21.8	x
Cc1ccc(NC(=O)CCNC(=O)Cn2ccc3ccccc3c2=O)cc1F	2.7	9.7	-0.1	-27.8	-5.9	10.0	x	x	x
COC(=O)c1c(NC(=O)c2ccoc2C)sc2c1CCC2	-1.3	-10.5	30.3	11.0	21.7	-1.9	x	x	x
O=[N+]([O-])c1ccc(NC(=S)NCCc2ccccc2)cc1	4.9	58.9*	34.5	67.1*	52.5*	-6.1	56.8*	51.8*	68.9*
COc1cc([N+](=O)[O-])ccc1NC(=S)NNC(=O)c1ccc2c(c1)OCO2	25.6	17.0	33.5	3.3	11.6	-49.4	x	x	x
